Each structure is given as a SMILES string. Records with an inconclusive call do not appear. Calls of active or inactive are those of the source. How the calls were made is not given here.

A short description of one test: qHTS Assay for Inhibitors of Influenza NS1 Protein Function: Viral Replication TCID50. The conditions noted are these: Influenza virus replication in cells, at 10 µM, stronger effect = lower value. From the text:
Influenza is a world-wide public health problem and emerging forms of the virus have the potential to cause a pandemic of equal or greater magnitude to the outbreaks recorded in 1918, 1957 or 1968. Vaccine development is proceeding and there also exist two classes of anti-influenza compounds. However these therapeutic modalities are neither fully effective nor widely enough available to fulfill global needs. In addition their potential usefulness against newly emergent strains is not known. Efforts are needed to develop novel agents against influenza virus, including broad-spectrum agents. Identification of small molecules that inhibit NS1 function either directly or by interfering with specific cellular pathways may be a key to increasing our defense against the virus.
We have miniaturized and optimized a cell based assay in which NS1 from influenza A is expressed in the budding yeast S. cerevisiae. NS1 is a multi-functional protein that counters the host innate immune response and facilitates viral versus cellular gene expression. Expression of NS1 causes a pronounced slow growth phenotype in yeast due to its intrinsic molecular activities. Small molecules that suppress the slow growth phenotype can be identified by a straightforward growth recovery assay using optical density (OD) as the measurement. The same yeast strain not expressing NS1 was used as positive control in the yeast growth recovery assay.
Hits resulting from the primary screen and other follow-up screens, were tested in two concentrations in this viral replication assay.
NIH Chemical Genomics Center [NCGC]
NIH Molecular Libraries Probe Centers Network [MLPCN]
Assay Submitter (PI): Daniel Engel, University of Virgina
Cell monolayers were infected at an m.o.i. of 0.1 for 48 h in the presence or absence of the compound, which was added at the beginning of infection. Virus titres were determined by TCID50 analysis (Reed, L. J. & Muench, H. (1938). A simple method of estimating fifty per cent endpoints. Am J Epidemiol 27, 493-497)
Background: In qHTS, concentration-response curves come from the screen itself.
Regarding `Cc1nn(-c2ccc(F)cc2)c2nc(N)c(C#N)c(-c3ccc(O)c(O)c3)c12`, the viral titer (log10 TCID50) is 7.66 (active).

As for `COc1cc(-c2c(C#N)c(N)nc3c2c(C)nn3-c2ccc(C)cc2)cc(OC)c1OC`, the viral titer (log10 TCID50) is 8.66 (active).

`COc1cc(-c2c3c(C)nn(-c4ccccc4)c3nc3[nH]c(=O)[nH]c(=O)c23)cc(OC)c1O`: the viral titer (log10 TCID50) is 8.33 (active).

With `COc1cc(-c2c(C#N)c(N)nc3c2c(C)nn3-c2ccc(F)cc2)cc(OC)c1OC`, the viral titer (log10 TCID50) was 9 (active).

Turning to `COc1cc(-c2c(C#N)c(N)nc3c2c(C)nn3-c2ccc(F)cc2)ccc1O`, the viral titer (log10 TCID50) was 6 (active).

With `COc1cccc(-n2nc(C)c3c(-c4ccc(O)c(OC)c4)ccnc32)c1`, the viral titer (log10 TCID50) was 9 (active).

Take `Cc1nn(-c2ccccc2)c2nc3[nH]c(=O)[nH]c(=O)c3c(-c3ccc4c(c3)OCO4)c12`: the viral titer (log10 TCID50) is 8.33 (active).

For the compound `COc1ccc(-c2c(C#N)c(=O)[nH]c3c2c(C)nn3-c2ccccc2)cc1OC`, the viral titer (log10 TCID50) was 8.66 (active).

Turning to `COc1cccc(-c2ccnc3c2c(C)nn3-c2ccc(F)cc2)c1`, the viral titer (log10 TCID50) is 8.5 (active).

For `COc1ccc(-c2c(C#N)c(N)nc3c2c(C)nn3-c2ccccc2)cc1OC`, the viral titer (log10 TCID50) is 8.66 (active).

For `COc1cc(-c2c(C#N)c(N)nc3c2c(C)nn3-c2ccc(Cl)cc2)cc(OC)c1OC`, the viral titer (log10 TCID50) is 9 (active).

Turning to `COc1ccc(-c2c3c(C)nn(-c4ccccc4)c3nc3[nH]c(=O)[nH]c(=O)c23)cc1OC`, the viral titer (log10 TCID50) was 8.33 (active).

For the compound `COc1cc(-c2c(C#N)c(N)nc3c2c(C)nn3-c2ccc(C)c(C)c2)cc(OC)c1OC`, the viral titer (log10 TCID50) is 9 (active).

As for `COc1cc(-c2c(C#N)c(=O)[nH]c3c2c(C)nn3-c2ccccc2)ccc1O`, the viral titer (log10 TCID50) is 7.66 (active).

For `COc1cc(-c2c(C#N)c(=O)[nH]c3c2c(C)nn3-c2ccccc2)cc(OC)c1OC`, the viral titer (log10 TCID50) is 7.66 (active).

Consider `COc1ccc(-c2c(C#N)c(N)nc3c2c(C)nn3-c2ccc(Cl)cc2)cc1OC`, for which the viral titer (log10 TCID50) was 9 (active).

Regarding `COc1ccc(-c2c(C#N)c(N)nc3c2c(C)nn3-c2ccc(C)cc2)cc1OC`, the viral titer (log10 TCID50) was 9 (active).

For `COc1cc(-c2c(C#N)c(N)nc3c2c(C)nn3-c2ccc(C)c(C)c2)ccc1O`, the viral titer (log10 TCID50) was 8.5 (active).

Consider `CCOc1cc(-c2c(C#N)c(=O)[nH]c3c2c(C)nn3-c2ccc(F)cc2)ccc1O`, for which the viral titer (log10 TCID50) was 8.66 (active).

For the compound `COc1cc(-c2c(C#N)c(N)nc3c2c(C)nn3-c2ccc(C)cc2)ccc1O`, the viral titer (log10 TCID50) was 8.5 (active).

Staying with this test, now noted: Influenza virus replication in cells, viral titer, at 5 µM, stronger effect = lower value.
`Cc1nn(-c2ccc(F)cc2)c2nc(N)c(C#N)c(-c3ccc(O)c(O)c3)c12` showed a viral titer (log10 TCID50) of 8.5.

Compound `COc1cc(-c2c(C#N)c(N)nc3c2c(C)nn3-c2ccc(C)cc2)cc(OC)c1OC` came in with a viral titer (log10 TCID50) of 9.

`COc1cc(-c2c3c(C)nn(-c4ccccc4)c3nc3[nH]c(=O)[nH]c(=O)c23)cc(OC)c1O` returned a viral titer (log10 TCID50) of 8.66.

The compound `COc1cc(-c2c(C#N)c(N)nc3c2c(C)nn3-c2ccc(F)cc2)cc(OC)c1OC` yielded a viral titer (log10 TCID50) of 9.

`COc1cc(-c2c(C#N)c(N)nc3c2c(C)nn3-c2ccc(F)cc2)ccc1O` registered a viral titer (log10 TCID50) of 7.66.

The compound `COc1cccc(-n2nc(C)c3c(-c4ccc(O)c(OC)c4)ccnc32)c1` came in with a viral titer (log10 TCID50) of 9.

Take `Cc1nn(-c2ccccc2)c2nc3[nH]c(=O)[nH]c(=O)c3c(-c3ccc4c(c3)OCO4)c12`: the viral titer (log10 TCID50) is 8.66.

`COc1ccc(-c2c(C#N)c(=O)[nH]c3c2c(C)nn3-c2ccccc2)cc1OC` registered a viral titer (log10 TCID50) of 9.

`COc1cccc(-c2ccnc3c2c(C)nn3-c2ccc(F)cc2)c1` displayed a viral titer (log10 TCID50) of 9.

The compound `COc1ccc(-c2c(C#N)c(N)nc3c2c(C)nn3-c2ccccc2)cc1OC` displayed a viral titer (log10 TCID50) of 9.

`COc1cc(-c2c(C#N)c(N)nc3c2c(C)nn3-c2ccc(Cl)cc2)cc(OC)c1OC` registered a viral titer (log10 TCID50) of 9.

As for `COc1ccc(-c2c3c(C)nn(-c4ccccc4)c3nc3[nH]c(=O)[nH]c(=O)c23)cc1OC`, the viral titer (log10 TCID50) amounted to 9.

The compound `COc1cc(-c2c(C#N)c(N)nc3c2c(C)nn3-c2ccc(C)c(C)c2)cc(OC)c1OC` had a viral titer (log10 TCID50) of 9.

`COc1cc(-c2c(C#N)c(=O)[nH]c3c2c(C)nn3-c2ccccc2)ccc1O`: the viral titer (log10 TCID50) was 8.5.

Compound `COc1cc(-c2c(C#N)c(=O)[nH]c3c2c(C)nn3-c2ccccc2)cc(OC)c1OC` displayed a viral titer (log10 TCID50) of 8.5.

`COc1ccc(-c2c(C#N)c(N)nc3c2c(C)nn3-c2ccc(Cl)cc2)cc1OC` registered a viral titer (log10 TCID50) of 9.

`COc1ccc(-c2c(C#N)c(N)nc3c2c(C)nn3-c2ccc(C)cc2)cc1OC` showed a viral titer (log10 TCID50) of 9.

In turn, `COc1cc(-c2c(C#N)c(N)nc3c2c(C)nn3-c2ccc(C)c(C)c2)ccc1O` displayed a viral titer (log10 TCID50) of 8.66.

Compound `CCOc1cc(-c2c(C#N)c(=O)[nH]c3c2c(C)nn3-c2ccc(F)cc2)ccc1O` returned a viral titer (log10 TCID50) of 9.

As to `COc1cc(-c2c(C#N)c(N)nc3c2c(C)nn3-c2ccc(C)cc2)ccc1O`, the viral titer (log10 TCID50) is 8.5.

Values taken from PubChem BioAssay AID602454 (National Center for Advancing Translational Sciences (NCATS), 2012).
